{"source": "PubChem BioAssay (NCATS)", "note": "Inconclusive results are not listed. Active and inactive are the calls of the source. Calls come from the whole dose curve; as a rule, active = well fitted cell-killing curve with a large enough effect; inconclusive = small, poorly fitted or top-dose-only effect, or effect the other way; inactive = no such curve, though single readings can be large or run the other way. Potency is the fitted concentration of half-maximal effect.", "data": [{"experiment": "Quantitative High-Throughput drug screen in 47 multiple myeloma cell lines against the NCATS MIPE library collection: H1112_PLB cell viability assay (AID 1918967; note: nearly all actives have a fitted effect of over 30% in size)", "conditions": "H1112 myeloma cells viability, ATP luminescence, 48 h; series mostly up to 45.8 µM", "outline": "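We plated 500 myeloma cells per well, pinned in MIPE 4.0 compounds, and incubated for 48 hours at 37C. ATP was then quantified with CellTiter-Glo, with DMSO and media-only wells defining 100% and 0%.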", "values": [{"smiles": "CN[C@@H]1CN(c2ccc3c(=O)c(C(=O)O)cn(-c4nccs4)c3n2)C[C@@H]1OC", "Potency": "12.9 µM (active)"}, {"smiles": "O=C1NC(=O)C(=Cc2ccc(-c3ccc(F)cc3O)o2)S1", "Potency": "20.9 µM (active)"}, {"smiles": "Cc1cc(OCCCS(C)(=O)=O)cc(C)c1-c1cccc(COc2ccc3c(c2)OC[C@H]3CC(=O)O)c1", "Potency": "20.9 µM (active)"}, {"smiles": "COc1cc2c(cc1OC)CC(=O)N(CCCN(C)C[C@H]1Cc3cc(OC)c(OC)cc31)CC2", "Potency": "3.72 µM (active)"}, {"smiles": "CC(C)C[C@H](NC(=O)c1cc2ccccc2s1)C(=O)N1CCN(C(=O)[C@H](CO)NS(=O)(=O)c2ccc(Cl)cc2Cl)CC1", "Potency": "20.9 µM (active)"}, {"smiles": "C[C@@H]1[C@H](O)[C@@H](C)C=CC=CC=CC=CC=CC=CC=C[C@H](O[C@@H]2O[C@H](C)[C@H](O)[C@H](N)[C@@H]2O)C[C@@H]2O[C@](O)(C[C@@H](O)C[C@@H](O)[C@H](O)CC[C@@H](O)C[C@@H](O)CC(=O)O[C@H]1C)C[C@H](O)[C@@H]2C(=O)O", "Potency": "3.32 µM (active)"}, {"smiles": "Cc1cnc(-c2cc(N3CCN(C(=O)CCS(C)(=O)=O)CC3)ncc2Cl)c(C)c1", "Potency": "inactive"}]}]}
